IL1B secr inh = inhibitors of inflammasome signaling (IL-1 beta secretion); activity change, % at 57.5 µM; 360,000 compounds, 4.7% hits; THP-1 LPS/ATP IL-1B secretion, AlphaLISA, 16 h; hits give low values; in the data active = activity change below about -50%; inconclusive = mostly about -30% to -49%
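THP-1 cells pretreated 1 hr with compounds (up to 57.5 uM final), then stimulated with LPS (250 ng/mL final) plus ATP (1.25 mM final); secreted IL-1B measured by AlphaLISA after 16 hr, decreased signal indicating inhibition.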
Six1-Eya2 inh = Six1/Eya2 interaction inhibition; Q15475+O00167; AlphaScreen GST-Six1/His-Eya2 binding, biochemical; hits give low values; activity change, % (concentration not given with the values); 360,000 compounds, 0.56% hits; AID 651725; in the data active = activity change below about -65%; inconclusive = mostly about -30% to -63%
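Homogeneous AlphaScreen proximity assay pairing GST-Six1 with His-tagged Eya2 (added as 5X mix: 250 nM and 500 nM) in 50 mM Tris pH 8.0, 300 mM NaCl, 1 mM TCEP. Glutathione donor and nickel acceptor beads; 1 h, 37 °C, dark.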
TDP1 inh = TDP1 (human) enzyme inhibition | Q9NUW8 | recombinant TDP1, AlphaScreen DNA substrate cleavage | Potency, µM (highest dose often 130 µM), most hits filed as inhibitors | 350,000 compounds, 0.28% hits | AID 485290; note: nearly all actives have a fitted effect of over 40% in size
Target sequence (Q9NUW8 whole entry, looked up): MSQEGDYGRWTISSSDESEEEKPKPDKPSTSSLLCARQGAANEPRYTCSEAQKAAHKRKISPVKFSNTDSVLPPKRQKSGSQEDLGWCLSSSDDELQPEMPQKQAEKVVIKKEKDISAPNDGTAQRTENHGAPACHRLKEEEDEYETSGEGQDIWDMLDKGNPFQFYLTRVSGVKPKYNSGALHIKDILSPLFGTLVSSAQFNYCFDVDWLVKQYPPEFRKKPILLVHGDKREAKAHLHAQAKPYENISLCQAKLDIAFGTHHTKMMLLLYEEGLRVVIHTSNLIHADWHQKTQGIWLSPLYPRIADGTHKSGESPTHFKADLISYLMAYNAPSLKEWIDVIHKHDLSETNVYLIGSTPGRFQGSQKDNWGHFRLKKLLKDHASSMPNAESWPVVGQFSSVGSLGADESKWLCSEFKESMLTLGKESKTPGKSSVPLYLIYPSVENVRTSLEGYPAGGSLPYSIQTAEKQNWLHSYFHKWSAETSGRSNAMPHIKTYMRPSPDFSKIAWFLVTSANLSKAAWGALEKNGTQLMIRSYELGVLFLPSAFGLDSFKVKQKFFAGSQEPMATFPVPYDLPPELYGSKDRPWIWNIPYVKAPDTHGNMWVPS
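Steps: enzyme plus compound, 15 min RT; add biotin/phosphotyrosine-FITC oligonucleotide (15 nM final), react 5 min; add donor/acceptor beads (10 ug/ml final), 10 min; read AlphaScreen. Tdp1 at 1 nM final.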
CtBP-E1A inh = inhibitors of CtBP/E1A interaction | AID 651724 | 340,000 compounds, 0.49% hits | AlphaScreen GST-E1A/His-CtBP binding, 1536-well; hits give low values | activity change, % (concentration not given with the values); in the data active = activity change below about -65%; inconclusive = mostly about -30% to -63%
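AlphaScreen with 125 nM GST-E1A and 125 nM His-CtBP (5X stocks) in Tris pH 8.0, 300 mM NaCl, BSA, Tween 20, TCEP. Compounds preincubated 2 h at 37 deg C, then glutathione donor/nickel acceptor beads added for 1 h at 37 deg C in dark.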
TDP1 cell CPT = growth inhibition of DT40 Tdp1-/-;hTDP1 cells with camptothecin (screen for TDP1 inhibitors); 420,000 compounds, 12% hits; Potency, µM (highest dose often 46.2 µM), actives largely listed as inhibitors; chicken DT40 Tdp1-/-;hTDP1 cells + 20 nM CPT, ATP luminescence, 48 h; note: nearly all actives have a fitted effect of over 55% in size
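Chicken DT40 Tdp1-/- cells complemented with human TDP1, 400 cells/well, exposed to compounds plus 20 nM camptothecin for at least 48 h at 37 C; viability read as ATP content by CellTiter-Glo luminescence.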
DT40 TDP1 no CPT = qHTS for Inhibitors of human tyrosyl-DNA phosphodiesterase 1 (TDP1): qHTS in cells in absence of CPT; AID 686978, 2013; Potency, µM (highest dose often 46.2 µM), most hits filed as inhibitors; DT40 Tdp1-/- hTDP1 cells, no CPT, ATP luminescence, 48 h; 420,000 compounds, 15% hits; note: nearly all actives have a fitted effect of over 55% in size
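Readout: luminescence from CellTiter-Glo after 30 min in the dark at RT. Cells: DT40 Tdp1-/- with stable hTDP1, 400/well. Exposure: compounds alone, ≥48 hr, 37 °C.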
Hits are given with their value; ! = a repeat was not active; [ ] = dose if it differs, or a comment. An excerpt weighted towards active compounds, which were near 18% of everything screened. Unless noted, calls come from the whole dose curve; as a rule, active = well fitted curve in the direction sought with a large enough effect; inconclusive = small, poorly fitted or top-dose-only effect, or another doubt; inactive = no such curve, though single readings can be large; an effect the other way counts as inactive or inconclusive.

Screening C[C@@H]1CCCCO[C@@H](CN(C)CC2CC2)[C@@H](C)CN([C@H](C)CO)C(=O)c2cc(N(C)C)ccc2O1 returned IL1B secr inh inactive, Six1-Eya2 inh inactive, CtBP-E1A inh inactive, TDP1 cell CPT inactive and DT40 TDP1 no CPT inactive.
COc1cc2c(cc1NC(=O)COC(=O)[C@@H](NC(=O)c1ccccc1F)C(C)C)oc1ccccc12 was read as IL1B secr inh inactive, Six1-Eya2 inh inactive, TDP1 inh inactive, CtBP-E1A inh inactive, TDP1 cell CPT inconclusive and DT40 TDP1 no CPT 21µM.
Screening Cc1ccc2c(c1)C(c1ccc(O)cc1)(c1ccc(O)cc1)C(=O)N2C returned IL1B secr inh inactive, Six1-Eya2 inh inactive, TDP1 inh inactive, CtBP-E1A inh inactive, TDP1 cell CPT inactive and DT40 TDP1 no CPT inactive.
Screening O=C(NCCNC(=O)c1cc(OCC(F)(F)F)ccc1OCC(F)(F)F)Nc1ccc(OC(F)(F)F)cc1 returned IL1B secr inh inactive, Six1-Eya2 inh inactive, TDP1 inh inactive, CtBP-E1A inh inactive, TDP1 cell CPT inconclusive and DT40 TDP1 no CPT 23µM.
O=C1CCN(Cc2ccc(Br)cc2)CCN1[C@H](CO)c1ccccc1 was read as IL1B secr inh inactive, Six1-Eya2 inh inactive, CtBP-E1A inh inactive, TDP1 cell CPT inconclusive and DT40 TDP1 no CPT 14µM!.
CCOc1ccc(C=Nc2cccc3ncccc23)cc1 was read as IL1B secr inh inactive, Six1-Eya2 inh inactive, TDP1 inh inactive, TDP1 cell CPT inactive and DT40 TDP1 no CPT inactive.
For O=C(c1ccccc1)C1O[C@H]1c1ccccc1 (some centres undefined) the results were TDP1 inh inactive.
For CC(Oc1ccccc1)C(=O)Nc1ccccc1C(=O)OCc1cc(=O)n2nc(C(C)C)sc2n1 (centres undefined) the results were TDP1 inh inactive, TDP1 cell CPT inconclusive and DT40 TDP1 no CPT 20.6µM.
Screening Cc1ccc(-c2nnc(Nc3cccc(O)c3)c3ccccc23)cc1S(=O)(=O)NCC1CCCO1 (centres undefined) returned TDP1 cell CPT inconclusive and DT40 TDP1 no CPT 23µM.
Screening Cc1nnc2ccc(-c3cccc(NC(=O)c4ccc(Br)o4)c3)nn12 returned IL1B secr inh -65, Six1-Eya2 inh inconclusive, TDP1 inh inactive, CtBP-E1A inh -65, TDP1 cell CPT inconclusive and DT40 TDP1 no CPT 23µM.
For O=C(CCl)Nc1cc(SCC(O)CO)cc([N+](=O)[O-])c1 (centres undefined) the results were IL1B secr inh -101, Six1-Eya2 inh inactive, TDP1 inh inactive, CtBP-E1A inh inactive, TDP1 cell CPT 4.6µM and DT40 TDP1 no CPT inconclusive.
`COc1ccccc1CNc1nc(NCCOc2ccccc2)c2sccc2n1` gave IL1B secr inh -93, Six1-Eya2 inh inactive, CtBP-E1A inh inactive, TDP1 cell CPT 5.8µM and DT40 TDP1 no CPT 5.8µM.
`CCOc1ccccc1N1CCN(C/C=C/c2ccc(N(C)C)cc2)CC1` gave IL1B secr inh inactive, Six1-Eya2 inh -77, TDP1 inh inactive, CtBP-E1A inh inconclusive, TDP1 cell CPT inconclusive and DT40 TDP1 no CPT inconclusive.
`C#CCN1C(=O)C(O)(CC(=O)c2cccc(OC)c2)c2ccccc21` (centres undefined) gave IL1B secr inh inactive, Six1-Eya2 inh inactive, TDP1 inh inactive, CtBP-E1A inh inactive, TDP1 cell CPT 5.8µM and DT40 TDP1 no CPT 4.61µM.
For CCOC(=O)C1=C(C)NC(=O)NC1c1cc(C)sc1C (centres undefined) the results were IL1B secr inh inactive, Six1-Eya2 inh inactive, TDP1 inh inactive, CtBP-E1A inh inactive, TDP1 cell CPT inactive and DT40 TDP1 no CPT inconclusive.
For O=C(C[n+]1cccc(C(=O)N/N=C/c2ccc(Br)cc2)c1)c1ccccc1 the results were IL1B secr inh inactive, Six1-Eya2 inh inactive, TDP1 inh inactive, TDP1 cell CPT inactive and DT40 TDP1 no CPT inactive.
`O=C(NCC1COc2ccccc2O1)c1ccc(Br)s1` (centres undefined) gave IL1B secr inh -72, Six1-Eya2 inh inactive, CtBP-E1A inh inactive, TDP1 cell CPT inactive and DT40 TDP1 no CPT inconclusive.
`CC(=O)CSc1nc(-c2ccccc2)[nH]c1S(=O)(=O)c1ccc(C)cc1` gave TDP1 inh inactive, TDP1 cell CPT inconclusive and DT40 TDP1 no CPT 3.3µM.
N=C(N)SCCc1ccc(OCc2ccc([N+](=O)[O-])cc2)cc1 was read as TDP1 inh inactive, TDP1 cell CPT 8.4µM and DT40 TDP1 no CPT inconclusive.
CCC(=O)Nc1cc(ON=C(C)C)cc([N+](=O)[O-])c1 was read as IL1B secr inh inactive, Six1-Eya2 inh inactive, TDP1 inh inactive, CtBP-E1A inh inactive, TDP1 cell CPT inactive and DT40 TDP1 no CPT inactive.
Screening COC(=O)C[C@@H]1CC[C@H](NC(=O)Nc2cccc(F)c2)[C@@H](CO)O1 returned IL1B secr inh inactive, Six1-Eya2 inh inactive, CtBP-E1A inh inactive, TDP1 cell CPT inactive and DT40 TDP1 no CPT inactive.
CCC1CCc2c(sc(NC(=O)C3CC=CCC3C(=O)O)c2C#N)C1 (centres undefined) was read as IL1B secr inh inactive, Six1-Eya2 inh inactive, TDP1 inh inactive, CtBP-E1A inh inactive, TDP1 cell CPT inactive and DT40 TDP1 no CPT inactive.
COc1cccc(CNC(=O)CCNS(=O)(=O)c2ccc3c(c2)CC(C)N3C(C)=O)c1 (centres undefined) was read as IL1B secr inh inactive, Six1-Eya2 inh inactive, TDP1 inh inactive, CtBP-E1A inh inactive, TDP1 cell CPT inconclusive and DT40 TDP1 no CPT inconclusive.
CCN(CC)S(=O)(=O)c1ccc(C(=O)Nc2ccc3c(c2)OCCO3)cc1 was read as IL1B secr inh inactive, Six1-Eya2 inh inactive, TDP1 inh inactive, CtBP-E1A inh inactive, TDP1 cell CPT inactive and DT40 TDP1 no CPT inactive.
`COC(=O)[C@]1(C)N[C@H](c2ccc(-c3ccc(OC)cc3)cc2)[C@@H]2C(=O)N(C)C(=O)[C@@H]21` gave IL1B secr inh inactive, Six1-Eya2 inh inactive, TDP1 inh inactive, CtBP-E1A inh inactive, TDP1 cell CPT inactive and DT40 TDP1 no CPT inactive.
`Cc1noc(C)c1CSc1nnc(-c2ccccc2F)n1CCc1ccccc1` gave IL1B secr inh inactive, Six1-Eya2 inh inactive, TDP1 inh inactive, CtBP-E1A inh inactive, TDP1 cell CPT 18µM and DT40 TDP1 no CPT inconclusive.
CCOc1ccc2nc(CN3CCN(Cc4ccsc4)C(CCO)C3)ccc2c1 (centres undefined) was read as IL1B secr inh inactive, Six1-Eya2 inh inactive, TDP1 inh inactive, CtBP-E1A inh inactive, TDP1 cell CPT inconclusive and DT40 TDP1 no CPT 18.4µM.

Source: PubChem BioAssay
